# Results filed as inconclusive are left out. A call without a number means that no potency is given here. Values without a mark were called inactive. Calls of active or inactive are those of the source. Calls come from the whole dose curve; as a rule, active = well fitted curve in the direction sought with a large enough effect; inconclusive = small, poorly fitted or top-dose-only effect, or another doubt; inactive = no such curve, though single readings can be large; an effect the other way counts as inactive or inconclusive.
# Key:
# Furin (Homo sapiens) = Furin (Homo sapiens) (UniProt P09958); test: Furin counterscreen qHTS for Zika virus inhibitors (AID 1347149); note: nearly all actives have a fitted effect of over 70% in size; note: potency is the fitted concentration of half-maximal effect
# Chain of Furin (Homo sapiens) (P09958 whole entry, looked up): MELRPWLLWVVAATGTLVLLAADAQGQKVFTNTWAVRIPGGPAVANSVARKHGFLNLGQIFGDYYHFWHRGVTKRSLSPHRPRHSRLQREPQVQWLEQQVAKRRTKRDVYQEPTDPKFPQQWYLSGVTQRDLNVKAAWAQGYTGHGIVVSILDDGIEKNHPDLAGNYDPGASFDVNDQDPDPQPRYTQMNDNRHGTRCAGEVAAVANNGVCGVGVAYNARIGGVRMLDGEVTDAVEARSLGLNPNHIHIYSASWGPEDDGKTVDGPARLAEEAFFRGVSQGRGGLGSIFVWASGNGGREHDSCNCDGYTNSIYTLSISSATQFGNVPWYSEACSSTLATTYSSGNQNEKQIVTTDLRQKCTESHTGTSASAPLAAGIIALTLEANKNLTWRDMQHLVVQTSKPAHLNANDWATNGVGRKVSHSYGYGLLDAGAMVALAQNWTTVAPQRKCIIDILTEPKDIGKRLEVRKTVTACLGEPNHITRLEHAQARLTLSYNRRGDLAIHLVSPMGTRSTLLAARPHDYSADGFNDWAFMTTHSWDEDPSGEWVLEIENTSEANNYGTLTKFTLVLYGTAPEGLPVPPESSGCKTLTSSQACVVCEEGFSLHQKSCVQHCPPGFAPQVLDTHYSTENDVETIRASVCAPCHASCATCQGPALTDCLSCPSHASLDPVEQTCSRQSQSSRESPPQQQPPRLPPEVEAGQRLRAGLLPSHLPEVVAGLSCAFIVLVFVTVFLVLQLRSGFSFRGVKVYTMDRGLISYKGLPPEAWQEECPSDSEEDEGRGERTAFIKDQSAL
# Procedure, shortened: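 Fluorogenic cleavage of BOC-RVRR-AMC (2 microM final, Km ~15 µM) was monitored (ex 340, em 450 nm) at 37C after 15 min RT preincubation of 5 nM furin with compounds in HEPES pH 7.0 buffer with CaCl2 and Triton X-100. Percent inhibition was fitted to a 4-parameter Hill curve.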
# [1] = Confirmatory screen GU Rhodamine qHTS for Zika virus inhibitors qHTS (AID 1347157); note: nearly all actives have a fitted effect of over 70% in size
# Procedure, shortened: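 A qHTS format was used, with compound concentrations ranging up to 114 microM. Each compound was preincubated with 25 nM NS2B-NS3 protease, and the substrate was then added at 1.5 microM. Curves were fitted with a 4-parameter Hill model.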
# [2] = Confirmatory screen NINDS Rhodamine qHTS for Zika virus inhibitors (AID 1347161);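 note: purified Zika NS2B-NS3 protease with linked NS2B cofactor domain and Rhodamine110 peptide substrate; series mostly up to about 110 µM; nearly all actives have a fitted effect of over 60% in size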
# Procedure, shortened: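 Percent inhibition, normalized to uninhibited and enzyme-free controls, is fitted to a 4-parameter Hill equation. Fluorescence change comes from a 15-min cleavage of 1.5 microM bis-peptide Rhodamine110 substrate by 25 nM linked NS2B-NS3 at room temperature.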
# [3] = Tertiary RLuc qRT-PCR qHTS assay for Zika virus inhibitors (AID 1347169); note: top concentration of the series differs between compounds; nearly all actives have a fitted effect of over 55% in size
# Procedure, shortened: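 Orthogonal cell-based readout: luminescence measured 1-1.5 hrs after adding live-cell Renilla substrate to Vero cells that had been infected with ZIKV-RLuc (MOI 1-2) post-compound, incubated 48-72 hrs at 37 degrees C.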
# [4] = target: Calcium and integrin-binding protein 1 (Homo sapiens) (UniProt Q99828); test: Primary qHTS for Identification of Calcium Integrin Binding Protein 1 (CIB1) Competitor (AID 1508620);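 note: GST tagged CIB1 binding a fluorescein labelled alphaIIb integrin peptide tracer; top concentration of the series differs between compounds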
# Chain of Calcium and integrin-binding protein 1 (Homo sapiens) (Q99828 whole entry, looked up): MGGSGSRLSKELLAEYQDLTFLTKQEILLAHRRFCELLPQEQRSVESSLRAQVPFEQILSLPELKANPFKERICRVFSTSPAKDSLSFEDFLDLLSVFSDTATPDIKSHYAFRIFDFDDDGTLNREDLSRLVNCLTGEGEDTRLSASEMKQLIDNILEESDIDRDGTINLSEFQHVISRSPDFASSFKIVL
# Procedure, shortened: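 CIB1-GST (1 uM final) and compound incubated 15 min at room temperature before adding FITC-alphaIIb peptide tracer (100 nM final). Competition for binding read by fluorescence polarization (ex 480, em 540) after another 15 min at room temperature.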
SMILES,Potency (Furin (Homo sapiens)),Potency [1],Potency [2],Potency [3],outcome [4]
O=C(OCC#CCSc1nnc(-c2cccc3ccccc23)o1)c1ccc(F)cc1F,46.9 µM (active),inactive,inactive,inactive,inactive
O=C(OCc1cccc(C(F)(F)F)c1)c1ccc(-c2nnn(Cc3ccc(F)cc3)n2)cc1,inactive,inactive,inactive,inactive,
O=C(OCC#CCSc1nnc(-c2ccc(F)cc2)o1)c1ccc(F)cc1,inactive,inactive,inactive,inactive,inactive
O=C(OCC#CCSc1nnc(-c2cccc3ccccc23)o1)c1sc2ccccc2c1Cl,46.9 µM (active),inactive,inactive,inactive,
COc1ccc(S(=O)(=O)c2cc(NS(=O)(=O)c3ccc(Cl)cc3)c(C)c(C)c2O)cc1,inactive,inactive,inactive,inactive,

# Source: PubChem BioAssay (NCATS)
